# Measurements published in PubChem BioAssay (Tox21).
# Unmarked numbers belong to inactive results. Results filed as inconclusive are left out. Where a call stands in place of a potency, no number is given. The source made the active and inactive calls. Unless noted, calls follow the shape of the dose curve; as a rule, active = well fitted curve in the direction sought with a large enough effect in the repeat runs; inconclusive = weak or mixed curves; inactive = no such curve, though single readings can be large; an effect the other way counts as inactive or inconclusive.
# Assays:
# [1] = qHTS assay for small molecule agonists of the p53 signaling pathway (AID 651631; calls by dose curve; also: nearly all actives have a fitted effect of over 15% in size)
# How it was run: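 HCT-116 cells carrying a beta-lactamase reporter under p53 response elements were dosed with compound for 16 h at 37 °C. LiveBLAzer B/G FRET substrate was then added for 2 h at room temperature, and fluorescence intensity was read to detect pathway agonism.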
# [2] = qHTS assay for small molecules that induce genotoxicity in human embryonic kidney cells expressing luciferase-tagged ATAD5 (AID 651632); also: nearly all actives have a fitted effect of over 15% in size
# How it was run: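 Luminescence read-out: after 16 hr compound exposure at 37C, ATAD5-luciferase HEK293T cells received Amplite, 30 min RT, then CCD imaging. A rise in signal marks genotoxic stress.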
# [3] = qHTS assay for small molecule agonists of the p53 signaling pathway - cell viability (AID 651633; calls by dose curve;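 also: p53RE-bla HCT reporter cells with a stable beta-lactamase p53 reporter; series mostly up to about 83 µM; nearly all actives have a fitted effect of over 30% in size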)
# How it was run: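 p53RE-bla cells, seeded at 4,000 per well and rested 5 h at 37 C/5% CO2, received compounds in DMSO for 16 h at 37 C. CellTiter-Glo was then added, and luminescence was read after 30 min at room temperature to gauge cytotoxicity.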
# [4] = qHTS assay for small molecules that induce genotoxicity in human embryonic kidney cells expressing luciferase-tagged ATAD5 - cell viability (AID 651634; calls by dose curve; also: nearly all actives have a fitted effect of over 25% in size)
# How it was run: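 HEK293T ATAD5-luc cells, 2,000/well; compound 15.5 hr, 37C/5% CO2; CellTiter-Fluor 30 min, 37C; fluorescence read.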
# [5] = qHTS assay for small molecule disruptors of the mitochondrial membrane potential - cell viability (AID 720634; calls by dose curve;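 also: human HepG2 liver cancer cells; series mostly up to about 83 µM; nearly all actives have a fitted effect of over 20% in size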)
# How it was run: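 Luminescence from CellTiter-Glo (ATP content) gave viability in HepG2 cells, read in the same wells as the MMP dye assay after 1 hr compound exposure at 37 C.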
# [6] = qHTS assay for small molecule disruptors of the mitochondrial membrane potential (AID 720635); also: potency is read from the fitted curve at half-maximal effect
# How it was run: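 HepG2 cells (2,000/well) attached overnight at 37C, then took compound for 1 hr at 37C, 5% CO2. Mito-MPS dye was added for 30 min; fluorescence was read at 490/535 nm (monomers) and 540/590 nm (aggregates).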
# [7] = qHTS assay to test for compound auto fluorescence at 590 nm (red) in HepG2 cells (AID 720674)
# How it was run: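 Compound auto-fluorescence is scored relative to Rose Bengal sodium, measured at 540/590 nm in live HepG2 cultures after 1 hr compound contact (37 C, 5% CO2).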
# [8] = qHTS assay to test for compound auto fluorescence at 535 nm (green) in HepG2 cells (AID 720675)
# [9] = qHTS assay to test for compound auto fluorescence at 460 nm (blue) in HEK293 cells (AID 720678)
# How it was run: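 HEK293 cells (2,000/well, medium with 10% dialyzed FBS) attached 4-5 hr, then exposed to compound overnight at 37C, 5% CO2. Blue fluorescence read at 405/460 nm, with triamterene as reference fluorophore.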
# [10] = qHTS assay to test for compound auto fluorescence at 590 nm (red) in HEK293 cells (AID 720679)
# How it was run: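 HEK293 cells (2,000/well, 10% dialyzed FBS) attached 4-5 hr, then dosed with compound or DMSO and incubated overnight at 37C, 5% CO2. Red fluorescence read at 540/590 nm, Rose Bengal sodium as reference fluorophore.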
# [11] = qHTS assay to test for compound auto fluorescence at 535 nm (green) in HEK293 cells (AID 720680)
# [12] = qHTS assay to test for compound auto fluorescence at 460 nm (blue) in HEK293 cell free culture (AID 720681)
# How it was run: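 Test compounds were pinned into cell-free culture medium (DMEM with 10% FBS) and fluorescence was read directly at Ex/Em 405/460 nm. Signals were expressed as fluorescence equivalents of triamterene, with DMSO vehicle as control.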
# [13] = qHTS assay to test for compound auto fluorescence at 535 nm (green) in HEK293 cell free culture (AID 720682)
# How it was run: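 Green-label autofluorescence (485 nm excitation, 535 nm emission) measured on compound added to cell-free culture medium (DMEM, 10% FBS). Output is expressed relative to fluorescein.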
# [14] = qHTS assay to test for compound auto fluorescence at 590 nm (red) in HEK293 cell free culture (AID 720683)
# How it was run: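 Tox21 10K library compounds were pinned into cell-free DMEM with 10% FBS and fluorescence was read at excitation 540 nm. Activity is expressed as Rose Bengal sodium equivalency.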
# [15] = qHTS assay to test for compound auto fluorescence at 590 nm (red) in HepG2 cell free culture (AID 720684)
# How it was run: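 Ex 540 / Em 590 nm read of compound in cell-free MEM (10% FBS). Rose Bengal sodium reference.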
# [16] = qHTS assay to test for compound auto fluorescence at 460 nm (blue) in HepG2 cell free culture (AID 720685)
# How it was run: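 Cell-free plates of MEM plus 10% FBS received 23 nL compound or DMSO vehicle; blue-channel (405/460 nm) intensity scored against triamterene as reference fluorophore.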
# [17] = qHTS assay to test for compound auto fluorescence at 460 nm (blue) in HepG2 cells (AID 720687)
# How it was run: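 Cells (2,000/well in MEM with 10% FBS) attached overnight at 37 C, then were exposed to compound or DMSO for 1 hr at 37 C, 5% CO2. Fluorescence read at Ex/Em 405/460 nm, expressed as triamterene-equivalent signal.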
# [18] = qHTS assay to test for compound auto fluorescence at 535 nm (green) in HepG2 cell free culture (AID 720686)
# [19] = molecular target: Glucocorticoid receptor (Homo sapiens) (UniProt P04150); test: qHTS assay to identify small molecule agonists of the glucocorticoid receptor (GR) signaling pathway (AID 720691; active = well fitted activation curve with a large enough effect in the signal ratio in the repeat runs, not every such curve was filed as active; the % refers to the signal ratio)
# Glucocorticoid receptor (Homo sapiens), sequence (P04150 whole entry, looked up): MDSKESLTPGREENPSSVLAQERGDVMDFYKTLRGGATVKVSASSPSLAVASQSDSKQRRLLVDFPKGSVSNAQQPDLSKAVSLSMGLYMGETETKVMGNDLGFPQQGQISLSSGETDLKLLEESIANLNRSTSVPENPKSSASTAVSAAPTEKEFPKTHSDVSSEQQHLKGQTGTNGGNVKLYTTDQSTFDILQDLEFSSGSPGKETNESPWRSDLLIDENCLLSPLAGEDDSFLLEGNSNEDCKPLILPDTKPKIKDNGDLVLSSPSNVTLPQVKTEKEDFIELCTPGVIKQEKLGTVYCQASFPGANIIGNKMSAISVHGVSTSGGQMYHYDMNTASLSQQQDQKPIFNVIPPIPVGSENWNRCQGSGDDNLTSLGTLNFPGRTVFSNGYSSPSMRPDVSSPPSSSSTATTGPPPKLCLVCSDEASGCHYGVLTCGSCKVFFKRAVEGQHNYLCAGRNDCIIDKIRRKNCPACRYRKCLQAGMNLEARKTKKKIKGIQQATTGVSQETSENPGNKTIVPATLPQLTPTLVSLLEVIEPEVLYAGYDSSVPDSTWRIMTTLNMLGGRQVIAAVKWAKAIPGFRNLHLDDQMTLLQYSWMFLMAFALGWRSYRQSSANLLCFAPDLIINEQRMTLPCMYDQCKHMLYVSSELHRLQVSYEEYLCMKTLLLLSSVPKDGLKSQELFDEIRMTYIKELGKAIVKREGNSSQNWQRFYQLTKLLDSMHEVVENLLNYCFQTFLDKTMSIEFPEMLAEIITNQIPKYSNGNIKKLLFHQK
# How it was run: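 HeLa GR-bla reporter line; cells pre-incubated 4 h, compound in DMSO 18 h at 37 C; LiveBLAzer B/G FRET substrate 2 h RT; fluorescence intensity read-out.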
# [20] = molecular target: Glucocorticoid receptor (Homo sapiens) (UniProt P04150); test: qHTS assay to identify small molecule antagonists of the glucocorticoid receptor (GR) signaling pathway (AID 720692; active = well fitted inhibition curve with a large enough effect in the signal ratio in the repeat runs, not every such curve was filed as active; the % refers to the signal ratio)
# How it was run: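 Read-out: beta-lactamase FRET substrate fluorescence, 2 h at room temperature, in HeLa cells stably carrying a GRE-driven bla reporter. Compounds were co-incubated with 5 nM dexamethasone agonist (final) for 18 h at 37 C.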
smiles,measurement,setting,value
CN1C(=O)CC[C@H]1c1cccnc1,outcome,[1],inactive
same,outcome,[2],inactive
same,outcome,[3],inactive
same,Potency,[4],inactive
same,Potency,[5],inactive
same,Potency,[6],inactive
same,outcome,[7],inactive
same,outcome,[8],inactive
same,outcome,[9],inactive
same,outcome,[10],inactive
same,outcome,[11],inactive
same,outcome,[12],inactive
same,outcome,[13],inactive
same,outcome,[14],inactive
same,outcome,[15],inactive
same,outcome,[16],inactive
same,outcome,[17],inactive
CC1(C)S[C@@H]2[C@H](NC(=O)COc3ccccc3)C(=O)N2[C@H]1C(=O)O,outcome,[1],inactive
same,outcome,[2],inactive
same,outcome,[3],inactive
same,Potency,[4],inactive
same,Potency,[5],inactive
same,Potency,[6],inactive
same,outcome,[7],inactive
same,outcome,[8],inactive
same,outcome,[9],inactive
same,outcome,[10],inactive
same,outcome,[11],inactive
same,outcome,[12],inactive
same,outcome,[13],inactive
same,outcome,[15],inactive
same,outcome,[18],inactive
same,outcome,[19],inactive
CCO[Si](CCCN)(OCC)OCC,outcome,[1],inactive
same,outcome,[2],inactive
same,outcome,[3],inactive
same,Potency,[4],inactive
same,Potency,[5],inactive
same,Potency,[6],inactive
same,outcome,[7],inactive
same,outcome,[8],inactive
same,outcome,[9],inactive
same,outcome,[10],inactive
same,outcome,[11],inactive
same,outcome,[12],inactive
same,outcome,[13],inactive
same,outcome,[14],inactive
same,outcome,[15],inactive
same,outcome,[16],inactive
same,outcome,[19],inactive
same,Potency,[20],inactive
COCCCN,outcome,[1],inactive
same,outcome,[2],inactive
same,outcome,[3],inactive
same,Potency,[4],inactive
same,Potency,[5],inactive
same,Potency,[6],inactive
same,outcome,[7],inactive
same,outcome,[8],inactive
same,outcome,[9],inactive
same,outcome,[10],inactive
same,outcome,[11],inactive
same,outcome,[14],inactive
same,outcome,[15],inactive
same,outcome,[18],inactive
same,outcome,[17],inactive
same,outcome,[19],inactive
same,Potency,[20],inactive
CC(=O)c1ccc(O)cc1,outcome,[1],inactive
same,outcome,[2],inactive
same,outcome,[3],inactive
same,Potency,[4],inactive
same,Potency,[5],inactive
same,Potency,[6],inactive
same,outcome,[7],inactive
same,outcome,[8],inactive
same,outcome,[9],inactive
same,outcome,[10],inactive
same,outcome,[11],inactive
same,outcome,[13],inactive
same,outcome,[15],inactive
same,outcome,[18],inactive
same,outcome,[17],inactive
same,outcome,[19],inactive
same,Potency,[20],inactive
CCc1ccccc1CC,outcome,[1],inactive
same,outcome,[2],inactive
same,outcome,[3],inactive
same,Potency,[4],inactive
same,Potency,[5],inactive
same,"ratio activity, negative = MMP loss",[6],5.07% [at 17.9 µM]
same,outcome,[7],inactive
same,outcome,[8],inactive
same,outcome,[9],inactive
same,outcome,[10],inactive
same,outcome,[11],inactive
same,outcome,[12],inactive
same,outcome,[14],inactive
same,outcome,[15],inactive
same,outcome,[16],inactive
same,outcome,[18],inactive
same,outcome,[19],inactive
same,Potency,[20],inactive
O=C1C(c2[nH]c3ccccc3c2O)=Nc2ccccc21,outcome,[1],inactive
same,outcome,[2],inactive
same,outcome,[3],inactive
same,Potency,[4],inactive
same,Potency,[5],inactive
same,Potency,[6],4.22 µM (active)
same,outcome,[7],inactive
same,outcome,[8],inactive
same,outcome,[9],inactive
same,outcome,[10],inactive
same,outcome,[11],inactive
same,outcome,[12],inactive
same,outcome,[14],inactive
same,outcome,[15],inactive
same,outcome,[16],inactive
same,outcome,[18],inactive
same,outcome,[17],inactive
same,outcome,[19],inactive
CCNC(=S)NCC,outcome,[1],inactive
same,outcome,[2],inactive
same,outcome,[3],inactive
same,Potency,[4],inactive
same,Potency,[5],inactive
same,Potency,[6],inactive
same,outcome,[7],inactive
same,outcome,[8],inactive
same,outcome,[9],inactive
same,outcome,[10],inactive
same,outcome,[11],inactive
same,outcome,[13],inactive
same,outcome,[15],inactive
same,outcome,[18],inactive
same,outcome,[17],inactive
CC(O)CC(C)(C)O (stereo unspecified),outcome,[1],inactive
same,outcome,[2],inactive
same,outcome,[3],inactive
same,Potency,[4],inactive
same,Potency,[5],inactive
same,Potency,[6],inactive
same,outcome,[7],inactive
same,outcome,[8],inactive
same,outcome,[9],inactive
same,outcome,[10],inactive
same,outcome,[11],inactive
same,outcome,[12],inactive
same,outcome,[13],inactive
same,outcome,[14],inactive
same,outcome,[15],inactive
same,outcome,[16],inactive
same,outcome,[18],inactive
same,outcome,[17],inactive
same,outcome,[19],inactive
same,Potency,[20],inactive
